Screening results: PubChem, several laboratories
HIF-2a inh: blocks HIF-2a reporter activity. 786-0 RCC cells HIF-2a reporter, luciferase luminescence, overnight. inhibition, % at 18.8 µM. 360,000 compounds, 0.72% hits. AID 624352;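 active = inhibition of the luminescence signal of 40% or more relative to plate controls, in a single-dose primary screen at 18.75 µM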
TRPM1 prom inh: inhibitors of MITF-driven TRPM1 promoter in melanoma cells; inhibition, % at 12.5 µM; SK-MEL-5 TRPM1 promoter luciferase, 24 h; AID 488899; 330,000 compounds, 0.83% hits;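 active = mean inhibition across replicates of 60% or more, whatever share of single replicates reaches that level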
CF NFkB block: cystic fibrosis NF-kB activation inhibition | AID 588850 | KKLEB NF-kB-GFP reporter, PAF-induced, GFP fluorescence overnight | inhibition, % at 5 µM | 360,000 compounds, 0.86% hits;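 active = at least 50% inhibition at 5 µM, scaled per plate between neutral and stimulator controls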;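 also: PAF is a Pseudomonas aeruginosa culture filtrate used as stimulus; plate controls were PAF-stimulated DMSO wells for no effect and unstimulated DMSO wells for full effect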
KKLEB cytotox: reduces viability of KKLEB cystic fibrosis airway cells; KKLEB CF airway cells viability, ATPlite luminescence, overnight; active compounds read low; cells stimulated with P. aeruginosa culture filtrate; activity change (cytotoxicity), % at 5 µM; 360,000 compounds, 0.36% hits; AID 602141;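 active = corrected activity change at or below -50% at 5 µM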
Shn3 3UTR inh: reduces Shn3 3'UTR luciferase signal in osteoblasts | Clone20 osteoblast Shn3 3'UTR firefly luciferase, 24 h | inhibition, % at 12.5 µM | 360,000 compounds, 0.52% hits | AID 588674;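 active = mean inhibition of at least 75% with every replicate also reaching 75%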;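 also: 0% = median of neutral control wells and 100% = pilot-screen positive control compound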
Peg3 prom inh: Peg3 promoter activity inhibition; HeLa PEG-Prom luciferase reporter, luminescence, overnight; inhibition, % at 20 µM; 360,000 compounds, 1.7% hits; AID 588405;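 active = inhibition of at least 50% at 20 µM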
CF NFkB conf: CF NF-kB inhibition confirmation, single concentration; 1,300 compounds, 64% hits; inhibition, % at 5 µM; AID 602472; shares compounds with CF NFkB block; KKLEB CF airway cells, PAF-induced NF-kB-GFP fluorescence, overnight; in the data active = inhibition above about 40%;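 also: stimulus PAF is a Pseudomonas aeruginosa filtrate and not platelet activating factor; plate controls were DMSO wells with stimulus for no effect and unstimulated DMSO wells for full effect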
Active calls of the source: *; nt = no result shown. Hits are enriched below; roughly 2.7% of the tested compounds scored in any of these assays.

SMILES	HIF-2a inh	TRPM1 prom inh	CF NFkB block	KKLEB cytotox	Shn3 3UTR inh	Peg3 prom inh	CF NFkB conf
CN(c1ccc(Cl)cc1)c1cc(=O)n(C)c2ccccc12	-145	27	-129	-8	9	-39	nt
CN1CCN(S(=O)(=O)c2ccc(Br)c3ccccc23)CC1	25	-6	2	-8	6	4	nt
CC(=O)Nc1ccc(Br)c2ccccc12	19	-4	4	8	16	6	nt
CC(C)n1c(SCc2cc(=O)[nH]c3ccccc23)nc2c1c(=O)n(C)c(=O)n2C	6	2	11	-5	6	17	nt
CCOc1cc2c(cc1O)C(=NO)CC1C2CCC2(C)C(O)CCC12 (centres undefined)	31	53	52*	-28	5	1	75*
COc1ccc(OC)c(CCNC(=O)Cn2nc(C)c3c(C)n(-c4ccccc4)nc3c2=O)c1	19	22	0	-6	31	21	nt
COc1ccc(/C=C/C(=O)c2cc(F)ccc2OC(=O)c2ccccc2OC)cc1OC	76*	45	71*	-23	17	52*	43*
COc1ccc(-n2cc(-c3ccccc3)c3c(N4CC(C)OC(C)C4)ncnc32)cc1 (centres undefined)	28	1	82*	-16	21	64*	72*
CN(C)N1C(N)=C(C#N)C(c2ccccc2F)C2=C1CC(C)(C)CC2=O (centres undefined)	19	2	5	-1	10	4	nt
Cc1ccc(NS(=O)(=O)c2ccc(-c3cnc(C4CC4)o3)cc2)c(C)c1	12	8	65*	-13	10	-10	65*
COc1ccc(Cl)cc1NC(=O)CN(C)C(=O)c1cc(-c2ccncc2)nc2ccccc12	6	8	61*	-36	6	42	10
Cc1cc(Br)cc(Cl)c1OCC(=O)N1CCN(C(=O)c2ccco2)CC1	15	5	10	10	-3	5	nt
Cc1ccc(CNC(=O)c2ccc(N3CCC4(CC3)CC(c3cccc(Br)c3)=NO4)c(NC(=O)c3ccc(Cl)c([N+](=O)[O-])c3)c2)cc1	-2	19	0	0	1	13	nt
CC(C)c1ccccc1NC(=O)COC(=O)c1c2c(nc3ccccc13)CCN(Cc1ccccc1)C2	12	-1	75*	-17	17	57*	73*
C[C@H]1Cn2cnc(C(=O)Nc3cccc(Cl)c3)c2C(=O)N1	-6	nt	62*	14	11	39	91*
CCOC(=O)c1ccc(NC(=O)c2c(N)n(Cc3ccccc3)c(=O)[nH]c2=O)cc1	3	39	58*	-48	27	10	33
Cc1ccc2c(=O)n3c(nc2c1)C(Cc1ccccc1)NC(=O)c1cc2ccccc2cc1-3 (centres undefined)	12	nt	1	-12	10	25	nt
O=[N+]([O-])c1cc(S(=O)(=O)NCCN2CCOCC2)ccc1Sc1nnnn1-c1ccccc1	11	79*	73*	-3	8	42	19
CCN(CC)C(=O)Cn1cc(C(=O)C(=O)N2CCN(Cc3ccccc3)CC2)c2ccccc21	18	-10	-10	-17	13	14	nt
CC(=O)c1cccc(NS(=O)(=O)c2cc3c(cc2C)N(C(C)=O)CCO3)c1	7	-5	-6	0	-4	-6	nt
CCOC(=O)c1cc(=O)n2c(nc3ccccc32)[nH]1	-94	-24	-26	0	-87	-80	nt
Cc1ccnc2c1ccc1ccccc12	-5	-12	0	5	-16	-24	nt
CCCC(=O)N1CCCC1(C)C(=O)Nc1cc(C)ccc1C (centres undefined)	9	nt	-2	2	-22	8	nt
Cc1ccc(C(=O)Nc2cccc(C(F)(F)F)c2)cc1Nc1cnccn1	1	5	51*	0	12	-3	43*
COc1ccc(-c2cc(=O)oc3cc(O)ccc23)cc1	-4	-6	82*	-4	15	5	86*
SMILES	HIF-2a inh	TRPM1 prom inh	CF NFkB block	KKLEB cytotox	Shn3 3UTR inh	Peg3 prom inh	CF NFkB conf
O=C1C2C(c3ccccc3)CC=CC2[C@H](c2ccc3ccccc3c2)N1Cc1ccccc1 (some centres undefined)	37	-17	55*	-33	20	15	43*
O=C(Nc1ccccc1)c1cc2ccccc2c(=O)s1	-184	-75	62*	-9	-60	-270	68*
COc1ccc(NC(=O)CN2CCN(CC(=O)Nc3ccc(F)cc3)CC2)c(OC)c1	13	13	-6	4	10	8	nt
O=C(COC(=O)C1CCN(c2ccc(C(F)(F)F)cn2)CC1)Nc1cccc(F)c1	-4	-4	64*	-18	-19	-12	19
COc1ccc2nc(Nc3nc(CSc4nc5ccccc5[nH]4)cc(=O)[nH]3)nc(C)c2c1	-17	48	103*	-46	41	98*	101*
O=C1c2ccccc2[C@@H]2Cc3csc[n+]3[C@H]12	7	nt	nt	nt	nt	nt	nt
CCCCCCCCCCCCCCCC(O)C(N)CO (centres undefined)	5	10	61*	0	-1	-11	15
O=C(Nc1nc2ccc(Cl)cc2s1)[C@@H]1CCCN1C(=O)c1cccs1	-130	-22	53*	-21	-16	-108	39
NC(c1csc(NC(=O)Nc2cccc(Cl)c2)n1)c1ccccc1Cl (centres undefined)	-43	nt	91*	-16	2	100*	77*
Cc1ccc(Cn2c(=N)n(CC(O)COc3ccccc3)c3ccccc32)cc1 (centres undefined)	-31	-11	18	-4	85	29	nt
C/C(=N/NS(=O)(=O)c1ccc(C(C)C)cc1)c1ccncc1	9	0	5	2	39	-7	nt
CSc1nc(N)nc2c1ncn2CC(=O)NCc1ccc2[nH]ccc2c1	-13	9	15	-5	27	3	nt
Cc1ccnc(NC(=O)Cc2ccc(-c3ccccc3)cc2)c1	-431	-46	62*	-17	-435	98*	58*
O=C(Cc1ccc(Br)cc1)N(Cc1ccccc1)c1ccccn1	10	-3	13	4	6	18	nt
CCc1cc(-c2[nH]ncc2-c2ccc(OC)cc2)c(O)cc1O	31	-1	76*	3	1	55*	81*
CCOC(=O)c1[nH]c2c(c1C)C(=O)CC(c1ccco1)C2 (centres undefined)	10	21	57*	-19	11	-27	80*
CN(Cc1ccc(Cl)s1)C(=O)CSc1nnc(C2CC2)n1C1CC1	14	7	-4	10	-6	-8	nt
N#Cc1c(-c2ccc(Cl)cc2)n(O)c2ccccc12	-92	3	52*	-34	25	-14	76*
CSc1ccc(/C=C(\C#N)C(=O)NC2CCCCC2C)cc1 (centres undefined)	-2	-2	53*	-29	15	-18	17
Cc1ncc(CO)c2c1Oc1nc(-c3ccccc3)nc(SCC(=O)N3CCCCC3)c1C2	13	5	85*	-5	7	64*	29
